# Cruzain noTriton: cruzain (T. cruzi) inhibition without detergent; P25779; purified cruzain, Z-FR-AMC fluorescence, no detergent; Potency, µM, without a hit: max response, negative = inhibition, most hits filed as inhibitors; actives 2.3% (n = 200,000); AID 1476;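 also: plate controls were enzyme without inhibitor for no effect and buffer without enzyme for full effect; nearly all actives have a fitted effect of over 40% in size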
# Target sequence (P25779 123-467 limits assumed): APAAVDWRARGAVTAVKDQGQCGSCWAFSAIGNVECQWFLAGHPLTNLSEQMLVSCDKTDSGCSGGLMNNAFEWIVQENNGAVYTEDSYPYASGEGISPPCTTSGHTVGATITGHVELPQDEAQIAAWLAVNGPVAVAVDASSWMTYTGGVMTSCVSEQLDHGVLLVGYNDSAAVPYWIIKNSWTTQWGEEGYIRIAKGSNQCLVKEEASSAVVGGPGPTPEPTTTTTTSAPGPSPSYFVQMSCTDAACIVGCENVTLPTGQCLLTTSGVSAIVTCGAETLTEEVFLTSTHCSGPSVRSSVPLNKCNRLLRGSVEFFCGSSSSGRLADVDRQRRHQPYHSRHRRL
#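 Detergent-free condition (0.00005% Triton X-100) in acetate buffer pH 5.5 with DTT. 1.5 nM enzyme and compound were pre-mixed 15 min, then 2 uM Z-FR-AMC substrate added; reaction progress from fluorescence change between first and third reads (60 s).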
# Cruzain Triton: cruzain (T. cruzi) inhibition with detergent; actives 0.43% (n = 200,000); P25779; AID 1478; purified cruzain, Z-FR-AMC fluorescence, 0.01% Triton; Potency, µM, for the others: max response, negative = inhibition, most hits filed as inhibitors;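 also: plate controls were neutral wells for no effect and buffer without enzyme for full effect; nearly all actives have a fitted effect of over 40% in size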
#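 Enzyme 1.5 nM, Z-FR-AMC 2 uM, NaOAc 100 mM pH 5.5, DTT 5 mM, Triton X-100 0.01%; 15 min RT compound preincubation; kinetic ex360/em450, 60 s delta.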
# * = called active by the depositor; ? = inconclusive. An excerpt weighted towards active compounds, which were near 2.5% of everything screened. Calls follow the shape of the dose curve; as a rule, active = well fitted curve in the direction sought with a large enough effect; inconclusive = small, poorly fitted or top-dose-only effect, or another doubt; inactive = no such curve, though single readings can be large; an effect the other way counts as inactive or inconclusive. Potency is read from the fitted curve at half-maximal effect.
SMILES,Cruzain noTriton,Cruzain Triton
Cc1cccc(C2=NN(c3ccccc3)[C@H](CO)[C@H]2C)c1,35µM*,-2%
C/C(=N/S(=O)(=O)c1ccc(Cl)c(Cl)c1)OCC(C)(C)C,-12%,-8%
O=C(Nc1cccc(-c2nc3cccnc3s2)c1)C1c2ccccc2Oc2ccccc21,20µM*,0%
COc1ccc(-c2nn(-c3ccccc3)cc2/C=N/NC(=O)c2cccc(S(=O)(=O)Nc3ccccc3OC)c2)cc1,10µM*,-7%
Cc1ccc(CNC(=O)c2ccc(Cn3c(SCc4ccc(F)cc4)nc4cccnc43)cc2)o1,0%,-9%
CCNc1oc(-c2ccc(OC)cc2)nc1S(=O)(=O)c1ccc(Br)cc1,-1%,-3%
O=c1oc2ccccc2cc1-c1nc(-c2cccs2)no1,-2%,1%
CCOc1ccc(Cl)cc1C1CC(=O)Nc2cc(OC)c(OC)c(OC)c21 (centres undefined),-7%,-1%
COc1ccc(C2CC(=O)N3CN(C4CCCCC4)CSC3=C2C#N)c(OC)c1 (centres undefined),28%,25µM*
N#CC(C#N)=NNc1ccc2cn[nH]c2c1,?,-18%
COC(=O)[C@H](COC(C)(C)C)NC(=O)O[C@@H]1Cc2cc(OC)ccc2O[C@H]1c1cccc(OC)c1,-1%,3%
Cc1ccc(-c2nnc(SCC(=O)N3CCN(c4ccccc4)CC3)o2)cc1,10µM*,-1%
CSc1cccc(-n2cc(-c3ccc4c(c3)OCO4)[nH]c2=O)c1,32µM*,-6%
CC1=C(c2ccc(C)cc2)S(=O)(=O)N(Cc2ccc(C(=O)Nc3ccccc3C)cc2)C1=O,?,-4%
CCOc1ccc(NC(=O)Cn2c(=O)c(CNc3ccccc3)cc3cc4c(cc32)OCCO4)cc1,-23%,-4%
O=C(CSc1nc2ccccc2[nH]1)N1c2ccccc2Sc2ccccc21,-3%,-6%
CCCCCc1nnc(NC(=O)Cn2cnc3ccccc3c2=O)s1,-1%,-4%
COc1ccccc1NC(=O)c1ccc(CN2C(=O)C(C)=C(c3ccc(C)c(C)c3)S2(=O)=O)cc1,32µM*,-4%
C=CCC1CCCC(=O)N2CC[C@H](O)C12 (some centres undefined),-1%,2%
COc1ccc(N2CCN(C(=O)CN3C(=O)COc4ccc(S(=O)(=O)N5CCC(C)CC5)cc43)CC2)cc1,?,-3%
COc1ccc(NC(=O)Cn2c(=O)n(Cc3nc(-c4ccccc4)no3)c(=O)c3cc4c(cc32)OCO4)c(OC)c1,16%,-2%
C#C[C@]1(O)CC[C@H]2C3CCC4=Cc5oncc5CC4(C)C3CCC21C (some centres undefined),8%,-8%
COc1cccc(N2CC(NC(=O)c3ccc(S(=O)(=O)N4CCCC4)cc3)CC2=O)c1 (centres undefined),1%,-2%
CCC(C)C(=O)Nc1nc(C)c(-c2csc(Nc3cc(Cl)ccc3OC)n2)s1 (centres undefined),-16%,1%
COc1ccc([C@@H]2[C@@H](O)[C@H](O)[C@@H](C)N2C)cc1OC,-7%,13%
SMILES,Cruzain noTriton,Cruzain Triton
Cc1ccc2nc(NNC(=O)c3ccc(S(=O)(=O)N4CCc5ccccc5C4)cc3)sc2c1,25µM*,4%
COc1cccc(CNC(=O)C2CCN(S(=O)(=O)c3c(C)nn(C)c3C)CC2)c1,5%,1%
CCC(CC)c1nnc(NC(=O)c2ccc(S(=O)(=O)N3CCc4ccccc4C3)cc2)s1,?,-4%
CCN(CC)S(=O)(=O)c1ccc2c(c1)N(CC(=O)NCCc1ccc(OC)c(OC)c1)C(=O)CO2,7%,1%
Cc1cc(NC(=O)CSc2nc3cc(Cl)ccc3s2)no1,10µM*,1%
Cc1ccc(S(=O)(=O)NC(=O)O[C@@H]2C(=O)c3cc(Br)ccc3O[C@H]2c2ccc3c(c2)OCO3)cc1,-5%,1%
COc1cc(/C=N/Nc2cccc(C)c2)ccc1OC(=O)c1ccco1,16µM*,-2%
CCOC(=S)NC(=O)c1sc2ccccc2c1Cl,7%,-4%
CCc1nnc2c3ccccc3nc(Nc3ccc(C(C)=O)cc3)n12,6%,-2%
CC(C)(C)C1CCc2oc3ccc(NS(=O)(=O)c4ccc(C(=O)O)cc4)cc3c2C1 (centres undefined),?,-24%
CCOC(=O)c1c(-c2ccc(C)cc2)csc1NC(=O)c1cc2ccccc2oc1=O,-7%,0%
CCN(C(=O)COC(=O)CNC(=O)c1ccc(C)c(C)c1)C1CCS(=O)(=O)C1 (centres undefined),16µM*,25µM*
NS(=O)(=O)c1ccc(CCNc2nc3c(-c4cccc(F)c4)nnn3c3ccccc23)cc1,20µM*,2%
COC(=O)c1scc(-c2ccc(C)cc2)c1S(=O)(=O)Nc1cccc(C(F)(F)F)c1,-4%,-18%
CCN(CC)c1ccc(/C=C2\CCC(/C=C(\C#N)C(=O)Nc3ccccc3F)=C2N2CCOCC2)cc1,?,-2%
CC[C@H](CO)NC(=O)[C@H]1C=C2c3cccc4[nH]cc(c34)C[C@@H]2N(C)C1,-18%,-9%
COC(=O)c1ccc(C(NC(=O)OCc2ccccc2)/C(C)=C/[C@@H](C)C(=O)NCc2nn(-c3ccccc3)nc2C)cc1 (some centres undefined),2%,-6%
COc1ccccc1-c1nc(C#N)c(N2CCN(Cc3ccccc3)CC2)o1,-2%,-19%
COc1ccc(OC)c(NC(=O)CN2C(=O)COc3ccc(S(=O)(=O)NC4CCCC4)cc32)c1,-1%,-2%
CCC(=O)N1CCc2cc(S(=O)(=O)NC(C(=O)NCCc3ccc(Cl)cc3)C(C)C)ccc21 (centres undefined),-13%,0%
CCOc1ccc(C2SCC(=O)N2c2c(C)n(C)n(-c3ccccc3)c2=O)cc1 (centres undefined),-7%,1%
COc1ccc(Cl)cc1Nc1nc(-c2sc(NC(=O)C(C)(C)C)nc2C)cs1,-24%,2%
Cc1ccsc1/C=C(\C(=O)c1ccc(OC(C)C)cc1)c1nc2ccccc2o1,32µM*,-5%
Cc1ccc(-n2nc3c(c2NC(=O)c2ccc4c(c2)OCO4)CSC3)cc1,16µM*,0%
CCCCCCOC(=O)C(C#N)c1nc2ccccc2nc1N1CCN(C)CC1 (centres undefined),4%,-2%
SMILES,Cruzain noTriton,Cruzain Triton
Cc1cccc(OCC(=O)OCc2cc(=O)n3nc(C4CC4)sc3n2)c1,-4%,-4%
COc1ccccc1/C=C\C=N\n1c(-c2ccc(Cl)cc2)n[nH]c1=S,?,1%
O=C(C/C=N/OCc1c(Cl)cccc1Cl)c1cnc(-c2ccccc2)s1,13µM*,1%
COc1cccc(OCc2cc(C3Nc4ccccc4C(=O)N3Cc3ccco3)ccc2OC)c1 (centres undefined),16µM*,-7%
CCc1c(C)sc(NC(=O)CSc2nc3c(c(C(F)(F)F)n2)CCc2ccccc2-3)c1C#N,4µM*,-4%
COc1ccccc1CN(Cc1cc2cc3c(cc2[nH]c1=O)OCCO3)Cc1nnnn1Cc1ccco1,?,-11%
COc1ccccc1Nc1nc(-c2sc(NC(=O)c3ccc([N+](=O)[O-])cc3)nc2C)cs1,4µM*,1%
COc1cc(Cl)c(C)cc1NC(=O)Cn1cc(S(=O)(=O)N2CCN(c3ccccc3F)CC2)c2ccccc2c1=O,-26%,-3%
Cc1ccc(CN2CCSc3ccc(C(=O)Nc4ccc(Cl)cc4)cc32)cc1,7.9µM*,-5%
O=C(NCc1ccccc1)c1cccn1-c1nnc(N2CCCCC2)s1,-20%,3%
O=C(N/N=C/c1ccc2ccccc2c1)c1ccc(COc2ccc3c(c2)CCC3)o1,20µM*,-11%
Cc1ccc(Cl)cc1N1CCN(C(c2ccc(C#N)cc2)c2nnnn2C2CCCC2)CC1 (centres undefined),20µM*,2%
CCCOc1cc(N(CC)CC)ccc1/C=C(/C#N)c1nc2ccc(C)cc2[nH]1,20µM*,-2%
COc1nc(OC)nc(N2CCCCCC2)n1,4%,-4%
Cc1cc(C)nc(NC(=O)CSc2nc3cc(Cl)ccc3s2)n1,6%,-3%
COc1cc2nc(Nc3cccc(F)c3)nc(N)c2cc1OC,-4%,-28%

# From PubChem BioAssay
